Bioassay records as filed in PubChem.
In the library only some 12% were active in any assay of this set; here they are far more common.
Sfp inh: inhibitors of Bacillus subtilis Sfp phosphopantetheinyl transferase; Q9F4F7; Biochemical Sfp PPTase activity, qHTS; Potency, µM, hits mostly inhibitors; 310,000 compounds, 3.5% hits; AID 1490;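 note: the enzyme is Sfp with the accession as filed and its product quenches rhodamine fluorescence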
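Step 1, compound plus 15 nM Sfp-PPTase, 15 min, room temperature. Step 2, add rhodamine-CoA (5 uM) and BHQ-2-YbbR (12.5 uM). Step 3, read 525/598 nm fluorescence at 0 and 30 min.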
ALDH1A1 block: ALDH1A1 (human) enzyme inhibition; P00352; Purified ALDH1A1, NADH fluorescence, propionaldehyde substrate; Potency, µM (titrated, usually from 75.3 µM), actives largely listed as inhibitors; 220,000 compounds, 7.3% hits; active = well fitted inhibition curve with a large enough effect, not every such curve was filed as active; inconclusive = small, poorly fitted or top-dose-only effect, or another doubt; inactive = no such curve, though single readings can be large or run the other way
Target sequence (P00352 whole entry, looked up): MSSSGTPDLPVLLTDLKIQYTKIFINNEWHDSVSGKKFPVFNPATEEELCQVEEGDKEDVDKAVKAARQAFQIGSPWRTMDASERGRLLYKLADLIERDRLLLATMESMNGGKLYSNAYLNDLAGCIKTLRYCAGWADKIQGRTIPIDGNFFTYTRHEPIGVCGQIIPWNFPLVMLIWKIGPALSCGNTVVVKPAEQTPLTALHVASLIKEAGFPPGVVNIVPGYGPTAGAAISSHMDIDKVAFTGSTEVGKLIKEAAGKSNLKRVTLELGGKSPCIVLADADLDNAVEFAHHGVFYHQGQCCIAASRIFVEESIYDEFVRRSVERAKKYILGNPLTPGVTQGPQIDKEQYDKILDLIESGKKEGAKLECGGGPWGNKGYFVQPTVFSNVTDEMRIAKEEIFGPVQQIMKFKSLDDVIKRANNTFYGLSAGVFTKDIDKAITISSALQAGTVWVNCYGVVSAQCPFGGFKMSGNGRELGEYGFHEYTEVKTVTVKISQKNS
RORg inh: ROR gamma (mouse) transcription inhibition; Drosophila S2 Gal4-RORgamma UAS-luciferase reporter, 20 h; Potency, µM (titrated, usually from 53.6 µM), actives largely listed as inhibitors; 310,000 compounds, 5.4% hits; AID 2551; note: nearly all actives have a fitted effect of over 60% in size
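A Gal4/UAS one-hybrid system in insect cells: metallothionein-promoter Gal4–ROR gamma fusion plus Photinus luciferase reporter. Copper sulfate 700 uM final, 20 hr ambient incubation, luminescent detection after 10 min with reagent.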
PLK1 PBD inh: inhibitors of human PLK1 polo-box domain binding; 360,000 compounds, 2.8% hits; Plk1 PBD binding of FITC phosphopeptide, fluorescence polarization; AID 720504; Potency, µM, most hits filed as inhibitors; note: series mostly up to about 57 µM; nearly all actives have a fitted effect of over 65% in size
VP16 counter: counter-screen for ROR gamma inhibitors: Gal4-VP16 reporter; Drosophila S2 Gal4-VP16 UAS-luciferase, luminescence, 20 h; Potency, µM (series often up to 53.6 µM), hits mostly inhibitors; 310,000 compounds, 3.5% hits;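 note: Gal4-VP16 expression switched on by copper sulfate through the metallothionein promoter; nearly all actives have a fitted effect of over 50% in size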
Large screens that a line does not name were inactive. Unless noted, calls come from the whole dose curve; as a rule, active = well fitted curve in the direction sought with a large enough effect; inconclusive = small, poorly fitted or top-dose-only effect, or another doubt; inactive = no such curve, though single readings can be large; an effect the other way counts as inactive or inconclusive.

COc1ccc(-c2nnc(NC(=O)C3CC3)o2)cc1	RORg inh 5.01µM, VP16 counter 10µM
CCOC(=O)c1cc(C(C)(C)C)oc1CNC(=O)c1c(C)oc2c1CCCC2	ALDH1A1 block 18µM
O=C(CSc1n[nH]c(-c2ccccn2)n1)Nc1ccc(Cl)cc1	RORg inh 2.5µM, VP16 counter 0.1µM (no result: ALDH1A1 block)
O=C(O)c1ccccc1SC1CC(=O)N(c2cccc3ccccc23)C1=O (centres undefined)	Sfp inh 16µM, RORg inh inconclusive, PLK1 PBD inh 30µM, VP16 counter inconclusive (no result: ALDH1A1 block)
COC(=O)[C@H](COC(C)(C)C)NC(=O)O[C@@H]1C(=O)c2cc(Br)ccc2O[C@H]1c1ccc2c(c1)OCO2	none (no result: PLK1 PBD inh)
Nc1nc(SCC(=O)c2ccc([N+](=O)[O-])cc2)n[nH]1	Sfp inh 32µM, PLK1 PBD inh inconclusive
CCOC(=O)c1c(NC(=O)Cn2nnc(-c3ccccc3Cl)n2)sc(C)c1C	none
CC(C)CN(C(=O)COc1ccc(-c2nnco2)cc1)C1CCS(=O)(=O)C1 (centres undefined)	none (no result: ALDH1A1 block)
COC(=O)c1ccc2c(=O)[nH]c(CSc3nnc(C(F)(F)F)n3C)nc2c1	none
O=C1CC(c2ccc3c(c2)OCO3)c2cc(O)ccc2O1 (centres undefined)	Sfp inh 89.1µM, ALDH1A1 block inconclusive (no result: PLK1 PBD inh)
CC(C(=O)Nc1ccccc1C(=O)N1CCOCC1)N(c1ccccc1)S(C)(=O)=O (centres undefined)	PLK1 PBD inh 27µM
COc1cc(-c2nnc(SCc3c(F)cccc3Cl)o2)cc(OC)c1OC	ALDH1A1 block 4.5µM (no result: VP16 counter)
CC(C)(C)NC(=O)CSc1nnc(NC(=O)c2ccccc2Cl)s1	none
CCCC(C(=O)NC1=NCCS1)c1ccccc1 (centres undefined)	RORg inh 11.2µM, VP16 counter inconclusive
N#CC1=C(S)N(c2ccccc2)C(c2ccco2)NC1=O (centres undefined)	Sfp inh inconclusive
COC(=O)C1=C(C)NC(=O)NC1c1ccc(-c2ccc(Cl)cc2)o1 (centres undefined)	ALDH1A1 block 11µM
N=C1/C(=C/c2ccc(-c3cccc(C(=O)O)c3)o2)C(=O)N=C2SC(CC(=O)N3CCOCC3)=NN12	PLK1 PBD inh 30µM (no result: ALDH1A1 block)
Cn1c(CC(=O)Nc2ccccc2)nnc1SCC(=O)NC1CCCC1	none (no result: ALDH1A1 block)
O=C(CCn1c(=O)sc2ccccc21)NCc1ccc2c(c1)OCO2	ALDH1A1 block inconclusive
COc1ccc(NS(=O)(=O)c2ccc3ccccc3c2)c2ncccc12	RORg inh 0.71µM, VP16 counter 1.1µM (no result: ALDH1A1 block)
CC1CCCN(C(=O)c2ccc(COc3ccccc3Br)cc2)C1 (centres undefined)	Sfp inh inconclusive, ALDH1A1 block 25.1µM, VP16 counter inconclusive
COc1ccccc1N1CCN(C(=O)c2cc(-c3cccc(Cl)c3)on2)CC1	ALDH1A1 block 20µM
CSCCC(C(=O)Nc1c(C)cccc1C)n1c(-c2cc(C)cs2)nc2ccccc21 (centres undefined)	none (no result: Sfp inh, ALDH1A1 block, RORg inh, VP16 counter)
CCCCC/C=C\C\C=C/C=C/C=C/[C@@H](SCC(N)C(=O)O)[C@@H](O)CCCC(=O)O (some centres undefined)	none (no result: PLK1 PBD inh)
O=C1C(Cc2ccccc2)NC(=S)N1Cc1ccccc1 (centres undefined)	RORg inh 13µM
Cc1ccccc1-n1cnc2c(sc3nc(N4CCOCC4)c4c(c32)CCCC4)c1=O	ALDH1A1 block inconclusive
CN(C)S(=O)(=O)c1ccc(Cl)c(NC(=O)COC(=O)c2ccc(O)cc2)c1	ALDH1A1 block inconclusive
N#Cc1ccc(C2CC(OCCF)=CC(=O)O2)cc1 (centres undefined)	none (no result: Sfp inh, ALDH1A1 block, RORg inh, VP16 counter)
N#CC1=C(N2CCCCC2)c2cc3c(n2C1=O)CCCC3	ALDH1A1 block 8.9µM
O=C(CSc1nc2ccccc2s1)Nc1ccc(Cl)c(C(=O)O)c1	Sfp inh 22µM, ALDH1A1 block 2.5µM, RORg inh inconclusive, PLK1 PBD inh 8.4µM
COc1ccc(C2Nc3ccccc3C(=O)N2Cc2ccco2)cc1CN1C(=O)c2ccccc2C1=O (centres undefined)	Sfp inh inconclusive
Cc1cccc2nc(CSc3nc4ccc([N+](=O)[O-])cc4[nH]3)c(Br)n12	ALDH1A1 block 25.1µM, RORg inh inconclusive, VP16 counter inconclusive
CN(C)CCC(=O)c1ccc(F)cc1	PLK1 PBD inh inconclusive (no result: ALDH1A1 block)
COc1ccc(C(=O)Oc2cccc3cccnc23)cc1[N+](=O)[O-]	ALDH1A1 block inconclusive, RORg inh 2.2µM, VP16 counter 3.2µM
Cc1nc(N2CCOCC2)c2nc(-c3ccccc3)n(C(C)CN(C)C)c2n1 (centres undefined)	ALDH1A1 block inconclusive (no result: PLK1 PBD inh)
Cc1c(CCOC(=O)c2cc([N+](=O)[O-])cc([N+](=O)[O-])c2)sc[n+]1CC(=O)c1ccc(Br)cc1	Sfp inh inconclusive, ALDH1A1 block 2.51µM, RORg inh 3.98µM
